Measurements: PubChem BioAssay (NCI)
About 83,000 compounds went through this panel and 20% of them were active in at least one assay; those are over-represented in the sample as a whole.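 Cell lines were cultured in 96-well plates, exposed to a single compound concentration, and assessed for percent growth 48 hours later.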 A number with no mark means an inactive call. Activity calls are given as the source filed them. How the source made its calls: active means growth percent below 10; inactive means the rest.

Key:
Assay in all cases: NCI-60 one-dose screen, 48 h (100 = growth as untreated, 0 = no growth, -100 = all killed)
Settings in all cases: 10 µM unless noted
SR leukemia = tested on: SR leukemia
RPMI-8226 leukemia = tested on: RPMI-8226 leukemia
OVCAR-8 ovarian = tested on: OVCAR-8 ovarian
OVCAR-5 ovarian = tested on: OVCAR-5 ovarian
OVCAR-4 ovarian = tested on: OVCAR-4 ovarian
SK-OV-3 ovarian = tested on: SK-OV-3 ovarian
OVCAR-3 ovarian = tested on: OVCAR-3 ovarian
HS 578T breast = tested on: HS 578T breast
NCI/ADR-RES ovarian = tested on: NCI/ADR-RES ovarian
IGROV1 ovarian = tested on: IGROV1 ovarian

Row | SMILES | growth (SR leukemia) | growth (RPMI-8226 leukemia) | growth (OVCAR-8 ovarian) | growth (OVCAR-5 ovarian) | growth (OVCAR-4 ovarian) | growth (SK-OV-3 ovarian) [%] | growth (OVCAR-3 ovarian) | growth (HS 578T breast) | growth (NCI/ADR-RES ovarian) | growth (IGROV1 ovarian)
1 | COc1ccc2c(c1)c(-c1nc(-c3c[nH]c4ncccc34)cs1)cn2CCNC(=O)OC(C)(C)C | 62.7% | 41.2% | 45.7% | 104% | 55.7% | 110 | 84.4% | 76.3% | 56.6% | –
2 | C=C1C(=O)O[C@H]2[C@H]1CC/C(Cn1cc(-c3ccc(F)cc3)nn1)=C\CC[C@@]1(C)O[C@@H]21 | -15.1% (active) | -34.1% (active) | -16% (active) | -1.87% (active) | 13.7% | 102 | -91.3% (active) | 58.1% | 35.6% | –
3 | O=C(/C=C\c1ccc2c(c1)OCO2)/C=C/c1ccc2c(c1)OCO2 | 10.5% | -9.97% (active) | 101% | 108% | 84.9% | 92 | 69.5% | – | 92.1% | 88.9%
4 | C=C(C)[C@@H]1CC[C@]2(C(=O)O)CC[C@]3(C)[C@H](CC[C@@H]4[C@@]5(C)C/C(=C/c6ccc(OC)cc6)C(=O)C(C)(C)[C@@H]5CC[C@]43C)[C@@H]12 | 30.9% | 15.5% | 23.2% | 49.3% | 26.8% | 25 | 16.5% | 49.9% | 17.7% | –
5 | CN1CCN(c2nc(-c3cccc4ccccc34)nc3sc4c(c23)CCCCCC4)CC1 | 47.1% | 79.3% | 93% | 90.2% | 83.8% | 89.2 | – | 86.1% | 87.4% | 72.6%
6 | CN(C)c1ccc(-c2ccc(-c3ccc(C(=N)N)c(F)c3)s2)cc1 | 1.32% (active) | -52.6% (active) | -26.4% (active) | -89.2% (active) | -85.1% (active) | – | -88.2% (active) | 102% | -49.2% (active) | -84% (active)
7 | O=[N+]([O-])c1ccc(N/N=C(\C(=N/Nc2ccc([N+](=O)[O-])cc2[N+](=O)[O-])c2ccccc2)c2ccccc2)c([N+](=O)[O-])c1 | -1.67% (active) | 93.3% | 87.6% | 98.4% | 5.4% (active) | – | 84% | 74.4% | 90.4% | 92.3%
8 | c1csc(-c2nc(-c3cc4ccccc4c(N4CCOCC4)n3)cs2)c1 | 97.7% | 106% | 102% | 124% | 110% | – | 111% | 99.9% | 94.2% | –
9 | Fc1ccc(Nc2nc(Nc3ccc(-c4nc5ccccc5[nH]4)cc3)nc(N3CCCC3)n2)cc1 | 10.7% | -11.6% (active) | 81.7% | 97.4% | 88.6% | – | 94.4% | 84.6% | 63% | 83%
10 | O=C(NCN1C(=O)c2cccc3cccc(c23)C1=O)N1CCC(Cc2ccccc2)CC1 | 89.6% | 87.8% | 102% | 104% | 98.8% | – | 109% | 95.8% | 102% | 100%
11 | Brc1cnc2[nH]cc(-c3nnc(-c4ccccc4)o3)c2c1 | 68.5% | 85% | 84.7% | 96.5% | 71.3% | – | 70.2% | 79.2% | 80% | 41.2%
12 | CC1(n2nnnc2N2CCCN(c3ncccc3N)CC2)CCC1 | 79.1% | 104% | 102% | 98.7% | 97.2% | – | 106% | 97.5% | 103% | 99.7%
13 | Cc1cc(Cl)c2c(N(C)C)cccc2n1 | 75% | 104% | 94.5% | 119% | 108% | 92.4 | 100% | 136% | 106% | –
14 | NCCNc1nc(-c2ccccc2)nc2nc(-c3ccccc3)oc12 | 7.63% (active) | 68.7% | 97.7% | 105% | 96.5% | – | 88.2% | 91.3% | 91.8% | 81.8%
15 | C=C(C)[C@@H]1CC[C@]2(CN)CC[C@]3(C)[C@H](CC[C@@H]4[C@@](C)(CCCN)[C@H](C(=C)C)CC[C@]43C)[C@@H]12 | -3.93% (active) | 58.5% | 94.1% | 103% | 102% | – | 89.4% | 89.4% | 94.5% | 86.9%
16 | Fc1ccc2c(c1)c(-c1nc(-c3c[nH]c4ncccc34)cs1)cn2CCCN1CCCCC1 | -34.7% (active) | -21.1% (active) | 76.9% | 88.3% | 70.6% | – | 61.7% | 75.1% | 74.1% | 45.7%
17 | Cc1ccc(Cc2cnc(NC(=O)/C=C/c3cccc(C)c3)s2)cc1 | 13.2% | 3.37% (active) | 21% | 20.9% | 12.9% | – | -41.4% (active) | 6.83% (active) | -36.5% (active) | 18.3%
18 | O=C1c2ccccc2NC(c2cn(-c3ccccc3)nc2-c2cccs2)N1Cc1ccccc1 (stereo not given) | 66.8% | 76.2% | 90.3% | 90% | 87.1% | – | 89.3% | 94.3% | 73.2% | 69.3%
19 | CCCCC[C@H]1CC=C2C(=O)C=C[C@@H]2CC=CCCCC(=O)O[C@@H](CCCCC)CC=C2C(=O)C=C[C@@H]2CC=CCCCC(=O)O[C@@H](CCCCC)CC=C2C(=O)C=C[C@@H]2CC=CCCCC(=O)O1 | -6.53% [8.75 µM] (active) | -9.62% [8.75 µM] (active) | 12.2% [8.75 µM] | -23.7% [8.75 µM] (active) | 22.4% [8.75 µM] | – | -54.2% [8.75 µM] (active) | 40.2% [8.75 µM] | 49.8% [8.75 µM] | -46.1% [8.75 µM] (active)
